# Measured values from paper PMC7862700, “An all-to-all approach to the identification of sequence-specific readers for epigenetic DNA modifications on cytosine”.
# Key:
# Assay in all cases: DAPPL (digital affinity profiling via proximity ligation, sequencing); 10 mM Tris-HCl pH 7.5, 50 mM NaCl, 1 mM DTT, 4% glycerol, room temperature, 30 min; GST-TFs on glutathione beads, 16-mer random dsDNA library, 0.1% formaldehyde crosslink after washing; high values mean tight binding
# FLI1 = target: T1, FLI1 (Homo sapiens, UniProt Q01543 1-452); settings: protein: recombinant; tags: N-terminal GST; dsDNA, one strand shown
# T1 sequence: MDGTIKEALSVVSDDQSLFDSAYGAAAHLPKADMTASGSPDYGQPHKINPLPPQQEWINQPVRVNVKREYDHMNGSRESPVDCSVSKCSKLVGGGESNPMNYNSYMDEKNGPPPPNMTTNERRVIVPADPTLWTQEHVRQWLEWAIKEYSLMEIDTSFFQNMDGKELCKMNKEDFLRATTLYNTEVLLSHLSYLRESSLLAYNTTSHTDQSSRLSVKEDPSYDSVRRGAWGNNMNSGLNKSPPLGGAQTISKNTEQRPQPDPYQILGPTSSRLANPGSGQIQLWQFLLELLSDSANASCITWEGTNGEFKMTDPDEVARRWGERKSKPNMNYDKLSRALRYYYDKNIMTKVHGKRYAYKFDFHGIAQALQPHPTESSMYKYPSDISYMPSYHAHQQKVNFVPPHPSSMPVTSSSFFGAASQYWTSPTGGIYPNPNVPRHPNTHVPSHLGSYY
# Method in brief: (§1)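 GST fusions of human transcription factors were expressed in yeast and captured with glutathione beads. Once given DNA barcodes and pooled alongside a tag-only sample, they were incubated for 30 min at room temperature with 200 nmole of a random double-stranded 16-mer DNA library in Tris/NaCl/DTT/glycerol buffer, then washed, crosslinked (0.1% formaldehyde), proximity-ligated, PCR-amplified and sequenced on an Illumina NextSeq500. The binding signal of each hexamer is its read frequency for a factor divided by its frequency for the tag-only sample.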
# ELK1 = target: T2, ELK1 (Homo sapiens, UniProt P19419 1-428); settings: protein: recombinant; tags: N-terminal GST; dsDNA, one strand shown
# T2 sequence: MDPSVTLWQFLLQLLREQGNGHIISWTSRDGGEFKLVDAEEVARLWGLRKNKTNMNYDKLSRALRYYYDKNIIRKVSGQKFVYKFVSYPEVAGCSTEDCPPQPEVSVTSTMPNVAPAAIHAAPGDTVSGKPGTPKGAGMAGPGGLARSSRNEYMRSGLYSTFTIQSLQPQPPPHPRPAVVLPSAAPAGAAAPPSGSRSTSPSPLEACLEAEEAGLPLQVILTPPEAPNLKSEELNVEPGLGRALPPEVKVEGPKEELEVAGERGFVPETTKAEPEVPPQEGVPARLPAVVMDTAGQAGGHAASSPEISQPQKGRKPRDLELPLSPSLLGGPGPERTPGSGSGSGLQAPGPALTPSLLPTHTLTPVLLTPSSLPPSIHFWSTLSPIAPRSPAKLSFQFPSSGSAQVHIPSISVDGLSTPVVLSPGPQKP
# Method in brief: as §1
# GABPA = target: T3, GABPA (Homo sapiens, UniProt Q06546 1-454); settings: protein: recombinant; tags: N-terminal GST; dsDNA, one strand shown
# T3 sequence: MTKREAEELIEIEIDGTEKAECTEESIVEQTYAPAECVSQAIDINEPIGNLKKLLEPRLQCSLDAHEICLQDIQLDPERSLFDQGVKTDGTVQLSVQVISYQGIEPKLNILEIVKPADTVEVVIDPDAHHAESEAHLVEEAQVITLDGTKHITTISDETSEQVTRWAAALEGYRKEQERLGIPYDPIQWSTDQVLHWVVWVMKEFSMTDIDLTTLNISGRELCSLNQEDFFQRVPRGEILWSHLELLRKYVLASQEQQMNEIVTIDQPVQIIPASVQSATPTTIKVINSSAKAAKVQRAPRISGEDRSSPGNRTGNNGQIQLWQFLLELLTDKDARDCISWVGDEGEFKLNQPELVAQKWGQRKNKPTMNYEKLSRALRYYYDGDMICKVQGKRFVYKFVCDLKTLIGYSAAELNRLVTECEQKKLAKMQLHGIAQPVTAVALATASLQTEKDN
# Method in brief: as §1
# ERG = target: T4, ERG (Homo sapiens, UniProt P11308 1-479); settings: protein: recombinant; tags: N-terminal GST; dsDNA, one strand shown
# T4 sequence: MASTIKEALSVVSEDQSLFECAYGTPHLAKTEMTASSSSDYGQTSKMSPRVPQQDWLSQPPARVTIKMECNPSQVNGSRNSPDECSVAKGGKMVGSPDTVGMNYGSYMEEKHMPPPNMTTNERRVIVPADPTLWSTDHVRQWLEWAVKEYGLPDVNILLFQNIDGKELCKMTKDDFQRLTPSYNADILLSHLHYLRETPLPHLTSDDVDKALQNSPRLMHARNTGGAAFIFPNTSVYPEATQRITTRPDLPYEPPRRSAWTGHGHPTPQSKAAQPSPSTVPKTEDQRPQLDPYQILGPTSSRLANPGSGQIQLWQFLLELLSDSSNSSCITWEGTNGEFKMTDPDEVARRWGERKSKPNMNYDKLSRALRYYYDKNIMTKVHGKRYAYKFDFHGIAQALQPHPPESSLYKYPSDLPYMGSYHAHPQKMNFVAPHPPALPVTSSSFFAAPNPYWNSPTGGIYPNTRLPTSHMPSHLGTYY
# Method in brief: as §1
# ELF1 = ELF1 (Homo sapiens, UniProt P32519 1-619); settings: protein: recombinant; tags: N-terminal GST; dsDNA, one strand shown
# Method in brief: as §1
# EHF = target: T5, EHF (Homo sapiens, UniProt Q9NZC4 1-300); settings: protein: recombinant; tags: N-terminal GST; dsDNA, one strand shown
# T5 sequence: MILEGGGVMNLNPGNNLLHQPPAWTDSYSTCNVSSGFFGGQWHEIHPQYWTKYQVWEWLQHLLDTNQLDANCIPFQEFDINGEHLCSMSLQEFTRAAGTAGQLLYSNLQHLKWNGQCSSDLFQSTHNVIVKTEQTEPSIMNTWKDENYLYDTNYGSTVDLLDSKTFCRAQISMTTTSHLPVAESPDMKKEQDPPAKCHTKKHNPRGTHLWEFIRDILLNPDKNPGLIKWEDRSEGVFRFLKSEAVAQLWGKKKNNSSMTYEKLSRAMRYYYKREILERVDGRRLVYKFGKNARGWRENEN
# Method in brief: as §1
# SPI1 = SPI1 (Homo sapiens, UniProt P17947 1-270); settings: protein: recombinant; tags: N-terminal GST; dsDNA, one strand shown
# Method in brief: as §1
# SPIB = SPIB (Homo sapiens, UniProt Q01892 1-262); settings: protein: recombinant; tags: N-terminal GST; dsDNA, one strand shown
# Method in brief: as §1
# ELK3 = target: T6, ELK3 (Homo sapiens, UniProt P41970 1-407); settings: protein: recombinant; tags: N-terminal GST; dsDNA, one strand shown
# T6 sequence: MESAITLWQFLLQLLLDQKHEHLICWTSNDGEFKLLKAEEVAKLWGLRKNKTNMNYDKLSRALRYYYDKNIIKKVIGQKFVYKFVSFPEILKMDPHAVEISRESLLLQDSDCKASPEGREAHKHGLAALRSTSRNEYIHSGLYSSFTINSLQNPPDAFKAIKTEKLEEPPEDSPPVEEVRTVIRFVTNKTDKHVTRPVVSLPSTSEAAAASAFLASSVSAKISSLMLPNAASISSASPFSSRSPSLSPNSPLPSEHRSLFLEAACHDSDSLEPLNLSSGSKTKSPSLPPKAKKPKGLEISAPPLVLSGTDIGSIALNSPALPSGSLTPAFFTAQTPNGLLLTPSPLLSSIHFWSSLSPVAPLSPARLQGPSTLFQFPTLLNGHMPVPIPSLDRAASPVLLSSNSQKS
# Method in brief: as §1
# FEV = target: T7, FEV (Homo sapiens, UniProt Q99581 1-238); settings: protein: recombinant; tags: N-terminal GST; dsDNA, one strand shown
# T7 sequence: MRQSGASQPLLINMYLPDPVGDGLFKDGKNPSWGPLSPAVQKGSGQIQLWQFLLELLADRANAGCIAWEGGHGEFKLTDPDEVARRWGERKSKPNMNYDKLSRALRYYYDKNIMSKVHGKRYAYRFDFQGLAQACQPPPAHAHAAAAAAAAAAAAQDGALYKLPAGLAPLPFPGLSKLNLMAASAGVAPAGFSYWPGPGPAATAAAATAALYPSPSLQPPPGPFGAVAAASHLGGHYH
# Method in brief: as §1
# ETV5 = ETV5 (Homo sapiens, UniProt P41161 1-510); settings: protein: recombinant; tags: N-terminal GST; dsDNA, one strand shown
# Method in brief: as §1
# HSF1 = HSF1 (Homo sapiens, UniProt Q00613 1-529); settings: protein: recombinant; tags: N-terminal GST; chain copies: 3; dsDNA, one strand shown
# Method in brief: as §1
# SPIC = target: T8, SPIC (Homo sapiens, UniProt Q8N5J4 1-248); settings: protein: recombinant; tags: N-terminal GST; dsDNA, one strand shown
# T8 sequence: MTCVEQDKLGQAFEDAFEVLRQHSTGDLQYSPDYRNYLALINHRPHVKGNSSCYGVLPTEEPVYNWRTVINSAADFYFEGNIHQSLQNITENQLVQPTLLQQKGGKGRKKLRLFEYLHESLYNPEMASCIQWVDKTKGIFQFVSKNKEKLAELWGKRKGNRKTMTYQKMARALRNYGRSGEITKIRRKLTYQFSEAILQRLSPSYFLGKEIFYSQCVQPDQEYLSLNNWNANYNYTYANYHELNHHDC
# Method in brief: as §1
# ELF4 = ELF4 (Homo sapiens, UniProt Q99607 1-663); settings: protein: recombinant; tags: N-terminal GST; dsDNA, one strand shown
# Method in brief: as §1
# ELK4 = target: T9, ELK4 (Homo sapiens, UniProt P28324-2 1-405); settings: protein: recombinant; tags: N-terminal GST; dsDNA, one strand shown
# T9 sequence: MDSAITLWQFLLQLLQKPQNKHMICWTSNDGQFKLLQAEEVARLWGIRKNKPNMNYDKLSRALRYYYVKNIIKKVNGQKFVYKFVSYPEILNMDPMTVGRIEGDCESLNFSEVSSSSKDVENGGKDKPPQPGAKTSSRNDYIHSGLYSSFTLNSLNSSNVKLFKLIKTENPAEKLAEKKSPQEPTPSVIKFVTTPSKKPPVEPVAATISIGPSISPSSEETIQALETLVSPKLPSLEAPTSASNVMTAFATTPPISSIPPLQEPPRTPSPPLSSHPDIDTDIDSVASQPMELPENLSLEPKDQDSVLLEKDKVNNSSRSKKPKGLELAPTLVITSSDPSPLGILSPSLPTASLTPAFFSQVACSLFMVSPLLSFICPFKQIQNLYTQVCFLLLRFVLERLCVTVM
# Method in brief: as §1
# ETV2 = target: T10, ETV2 (Homo sapiens, UniProt O00321 1-342); settings: protein: recombinant; tags: N-terminal GST; dsDNA, one strand shown
# T10 sequence: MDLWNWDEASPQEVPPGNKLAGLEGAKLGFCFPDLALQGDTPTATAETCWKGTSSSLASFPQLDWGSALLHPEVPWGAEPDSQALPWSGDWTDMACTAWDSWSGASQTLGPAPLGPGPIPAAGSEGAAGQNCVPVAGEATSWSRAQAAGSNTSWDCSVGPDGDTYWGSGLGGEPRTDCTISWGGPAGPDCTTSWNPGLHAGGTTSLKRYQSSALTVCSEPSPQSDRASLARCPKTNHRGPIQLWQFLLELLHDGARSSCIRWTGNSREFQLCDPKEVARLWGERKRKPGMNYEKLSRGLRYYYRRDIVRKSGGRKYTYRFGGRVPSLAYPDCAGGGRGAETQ
# Method in brief: as §1
# ELF3 = target: T11, ELF3 (Homo sapiens, UniProt P78545 1-371); settings: protein: recombinant; tags: N-terminal GST; dsDNA, one strand shown
# T11 sequence: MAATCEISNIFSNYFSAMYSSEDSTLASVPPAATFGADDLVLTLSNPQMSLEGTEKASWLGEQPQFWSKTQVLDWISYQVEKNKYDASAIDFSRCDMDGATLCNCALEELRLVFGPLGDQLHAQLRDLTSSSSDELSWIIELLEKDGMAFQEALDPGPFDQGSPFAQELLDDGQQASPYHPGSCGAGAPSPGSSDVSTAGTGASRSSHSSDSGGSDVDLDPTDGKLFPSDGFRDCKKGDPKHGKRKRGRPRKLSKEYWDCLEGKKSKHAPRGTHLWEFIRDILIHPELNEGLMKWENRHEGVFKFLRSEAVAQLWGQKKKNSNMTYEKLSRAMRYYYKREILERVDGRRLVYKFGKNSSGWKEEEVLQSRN
# Method in brief: as §1
# ETV1 = ETV1 (Homo sapiens, UniProt P50549 1-477); settings: protein: recombinant; tags: N-terminal GST; dsDNA, one strand shown
# Method in brief: as §1
# Sequence of ETV5 (P41161 whole entry): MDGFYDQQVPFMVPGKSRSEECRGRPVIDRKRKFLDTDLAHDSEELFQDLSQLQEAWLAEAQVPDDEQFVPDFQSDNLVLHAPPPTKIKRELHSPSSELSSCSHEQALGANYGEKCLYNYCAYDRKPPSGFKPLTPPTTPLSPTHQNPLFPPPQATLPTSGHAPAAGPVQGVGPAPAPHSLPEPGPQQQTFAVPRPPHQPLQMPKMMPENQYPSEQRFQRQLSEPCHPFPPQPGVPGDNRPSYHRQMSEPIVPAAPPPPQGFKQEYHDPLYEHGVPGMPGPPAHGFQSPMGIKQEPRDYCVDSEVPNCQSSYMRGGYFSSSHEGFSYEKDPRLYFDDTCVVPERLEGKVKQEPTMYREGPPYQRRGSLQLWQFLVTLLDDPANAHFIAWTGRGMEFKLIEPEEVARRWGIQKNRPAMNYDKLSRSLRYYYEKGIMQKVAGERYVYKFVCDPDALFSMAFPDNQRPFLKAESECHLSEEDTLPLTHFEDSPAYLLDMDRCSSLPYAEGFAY
# Sequence of ELF1 (P32519 whole entry): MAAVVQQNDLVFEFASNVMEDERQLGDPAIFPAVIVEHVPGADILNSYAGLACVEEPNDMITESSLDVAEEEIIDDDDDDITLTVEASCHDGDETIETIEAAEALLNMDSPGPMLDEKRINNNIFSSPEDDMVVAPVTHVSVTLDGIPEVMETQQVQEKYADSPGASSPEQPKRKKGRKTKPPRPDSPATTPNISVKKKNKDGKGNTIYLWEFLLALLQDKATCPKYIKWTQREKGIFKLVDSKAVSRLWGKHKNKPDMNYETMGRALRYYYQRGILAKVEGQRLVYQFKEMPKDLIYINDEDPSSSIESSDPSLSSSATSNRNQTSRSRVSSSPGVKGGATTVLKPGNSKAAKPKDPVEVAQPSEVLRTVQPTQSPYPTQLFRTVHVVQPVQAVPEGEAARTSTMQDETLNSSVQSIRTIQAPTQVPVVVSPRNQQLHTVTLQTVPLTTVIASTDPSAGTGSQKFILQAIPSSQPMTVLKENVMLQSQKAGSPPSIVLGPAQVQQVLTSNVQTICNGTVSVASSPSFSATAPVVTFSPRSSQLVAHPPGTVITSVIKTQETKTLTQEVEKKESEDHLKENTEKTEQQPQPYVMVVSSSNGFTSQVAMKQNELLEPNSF
# Sequence of ETV1 (P50549 whole entry): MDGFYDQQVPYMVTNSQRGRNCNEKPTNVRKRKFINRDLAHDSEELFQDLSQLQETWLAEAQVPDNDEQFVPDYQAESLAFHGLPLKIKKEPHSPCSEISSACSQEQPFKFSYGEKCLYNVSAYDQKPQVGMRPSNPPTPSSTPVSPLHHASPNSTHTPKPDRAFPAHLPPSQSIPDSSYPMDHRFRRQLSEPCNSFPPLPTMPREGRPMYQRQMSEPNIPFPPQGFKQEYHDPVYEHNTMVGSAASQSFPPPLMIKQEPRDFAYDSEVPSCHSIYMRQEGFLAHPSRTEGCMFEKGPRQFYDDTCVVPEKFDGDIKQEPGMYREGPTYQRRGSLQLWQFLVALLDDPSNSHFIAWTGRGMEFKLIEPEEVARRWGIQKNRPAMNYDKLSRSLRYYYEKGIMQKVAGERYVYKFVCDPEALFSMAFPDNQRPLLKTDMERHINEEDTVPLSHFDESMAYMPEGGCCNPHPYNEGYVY
# Sequence of ELF4 (Q99607 whole entry): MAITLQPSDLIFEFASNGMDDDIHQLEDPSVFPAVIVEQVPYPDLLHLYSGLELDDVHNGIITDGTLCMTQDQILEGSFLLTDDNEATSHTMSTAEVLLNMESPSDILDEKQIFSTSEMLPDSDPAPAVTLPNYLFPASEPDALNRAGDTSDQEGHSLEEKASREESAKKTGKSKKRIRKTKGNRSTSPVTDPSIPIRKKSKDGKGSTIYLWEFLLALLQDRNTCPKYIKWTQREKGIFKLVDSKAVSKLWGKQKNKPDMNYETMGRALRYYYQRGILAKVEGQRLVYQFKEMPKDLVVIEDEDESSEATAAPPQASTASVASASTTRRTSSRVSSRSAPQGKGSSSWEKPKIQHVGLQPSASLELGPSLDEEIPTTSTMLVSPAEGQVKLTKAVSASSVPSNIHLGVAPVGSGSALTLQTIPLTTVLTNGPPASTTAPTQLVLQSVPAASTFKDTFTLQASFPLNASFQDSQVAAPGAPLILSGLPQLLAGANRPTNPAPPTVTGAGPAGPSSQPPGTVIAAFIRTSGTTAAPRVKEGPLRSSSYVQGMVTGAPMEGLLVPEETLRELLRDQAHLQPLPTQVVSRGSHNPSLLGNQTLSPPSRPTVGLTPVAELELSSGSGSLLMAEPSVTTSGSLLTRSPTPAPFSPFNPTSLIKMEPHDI
# Sequence of HSF1 (Q00613 whole entry): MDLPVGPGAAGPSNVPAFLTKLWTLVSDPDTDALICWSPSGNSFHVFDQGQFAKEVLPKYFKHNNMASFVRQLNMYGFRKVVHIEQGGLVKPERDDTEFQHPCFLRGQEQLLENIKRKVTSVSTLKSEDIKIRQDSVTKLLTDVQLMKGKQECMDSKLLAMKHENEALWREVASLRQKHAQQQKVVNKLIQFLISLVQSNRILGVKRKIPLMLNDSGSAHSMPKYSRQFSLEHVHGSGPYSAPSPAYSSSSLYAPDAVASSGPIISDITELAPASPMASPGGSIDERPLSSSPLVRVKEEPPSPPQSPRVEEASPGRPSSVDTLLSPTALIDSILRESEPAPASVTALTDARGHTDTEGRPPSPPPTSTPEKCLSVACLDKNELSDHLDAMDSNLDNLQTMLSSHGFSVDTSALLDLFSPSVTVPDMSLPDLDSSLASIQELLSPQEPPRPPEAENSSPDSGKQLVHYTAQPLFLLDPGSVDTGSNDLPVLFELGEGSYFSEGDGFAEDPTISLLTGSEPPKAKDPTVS
# Sequence of SPIB (Q01892 whole entry): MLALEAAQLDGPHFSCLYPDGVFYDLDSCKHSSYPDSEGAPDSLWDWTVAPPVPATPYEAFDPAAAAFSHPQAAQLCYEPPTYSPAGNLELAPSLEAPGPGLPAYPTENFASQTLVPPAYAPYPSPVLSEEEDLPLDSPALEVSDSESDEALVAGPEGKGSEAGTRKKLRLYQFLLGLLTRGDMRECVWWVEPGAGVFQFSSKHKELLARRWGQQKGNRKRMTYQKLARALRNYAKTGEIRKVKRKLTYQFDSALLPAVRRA
sequence,measurement,setting,value
CGTTCC,binding signal,FLI1,"1.43 fold enrichment (6-mer frequency, TF over GST control)"
same,binding signal,ELK1,"1.35 fold enrichment (6-mer frequency, TF over GST control)"
same,binding signal,GABPA,"1.29 fold enrichment (6-mer frequency, TF over GST control)"
same,binding signal,ERG,"1.45 fold enrichment (6-mer frequency, TF over GST control)"
same,binding signal,ELF1,"1.44 fold enrichment (6-mer frequency, TF over GST control)"
same,binding signal,EHF,"1.42 fold enrichment (6-mer frequency, TF over GST control)"
same,binding signal,SPI1,"1.44 fold enrichment (6-mer frequency, TF over GST control)"
same,binding signal,SPIB,"1.54 fold enrichment (6-mer frequency, TF over GST control)"
same,binding signal,ELK3,"1.46 fold enrichment (6-mer frequency, TF over GST control)"
same,binding signal,FEV,"1.5 fold enrichment (6-mer frequency, TF over GST control)"
same,binding signal,ETV5,"1.47 fold enrichment (6-mer frequency, TF over GST control)"
same,binding signal,HSF1,"1.44 fold enrichment (6-mer frequency, TF over GST control)"
same,binding signal,SPIC,"1.51 fold enrichment (6-mer frequency, TF over GST control)"
same,binding signal,ELF4,"1.47 fold enrichment (6-mer frequency, TF over GST control)"
same,binding signal,ELK4,"1.31 fold enrichment (6-mer frequency, TF over GST control)"
same,binding signal,ETV2,"1.33 fold enrichment (6-mer frequency, TF over GST control)"
same,binding signal,ELF3,"1.27 fold enrichment (6-mer frequency, TF over GST control)"
same,binding signal,ETV1,"1.47 fold enrichment (6-mer frequency, TF over GST control)"
